Measured values as given in the supplement of paper PMC12636033.
± gives the standard deviation of the averaged measurements. In all, about 33,000 sequences were measured (“E-score (rank enrichment, -0.5 to 0.5)”: median about -0.0075, highest 2% from about 0.23 on). The full list was thinned out, with the highest values kept by preference.

Tested on: WT Max(13-93) synthetic (M65Nle)
Experiment: PBM 8-mer E-score (E-score (rank enrichment, -0.5 to 0.5)); higher = stronger preferential binding
Description: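 Protein binding microarray (universal PBM chip covering all 10-mers in fixed probe flanks) with chemically synthesized human Max(13-93) bHLH-LZ analogs (not full-length Max) bearing noncanonical residues (hArg, Tha, Aib, Nle at 65) and aromatic Cys staples. Read-out per 8-mer (and its reverse complement): E-score (rank-based enrichment, -0.5 to 0.5) and Z-score of median probe intensity.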

Sequence | PBM 8-mer E-score
GTATATTA | 0.226 ± 0.027
CAATCACG | 0.274 ± 0.05
CTATCTCC | -0.00138 ± 0.076
TCGGTAGA | -0.128 ± 0.0077
CCTACTGC | -0.0303 ± 0.015
GTCCTTAA | 0.063 ± 0.0053
GTTTTGCA | 0.108 ± 0.019
GAACAAGA | 0.137 ± 0.095
AAAAATAC | 0.2 ± 0.033
ACGTGCAT | 0.378 ± 0.013
AGATGTAT | 0.158 ± 0.0099
GTATGAAA | 0.222 ± 0.033
AATCCGAT | -0.0748 ± 0.11
GCCCCGCC | 0.172 ± 0.053
CATGGTCG | 0.219 ± 0.039
GAATACGC | 0.0909 ± 0.01
AAACAAAC | 0.0359 ± 0.011
GCATGATA | 0.273 ± 0.01
CGTGATTC | 0.117 ± 0.036
CTGTGATA | -0.0471 ± 0.032
GCTCGCCA | -0.0485 ± 0.054
ATCGCGGC | -0.136 ± 0.14

Sequence | PBM 8-mer E-score
AGGGTTTA | 0.152 ± 0.0074
CCATGCAC | 0.0862 ± 0.038
CCACGCGC | 0.152 ± 0.035
ATGTTATG | 0.251 ± 0.084
ACTACAGT | 0.0566 ± 0.059
CCCTTCTA | 0.2 ± 0.016
CTAGGTCC | -0.172 ± 0.12
ATGCTTAA | 0.189 ± 0.046
GGATAAAA | 0.116 ± 0.12
AGCGATGA | -0.182 ± 0.065
AAATCAAC | 0.129 ± 0.0028
ATAAAACA | 0.24 ± 0.0041
GGGGGTCA | -0.172 ± 0.1
AATGTATC | 0.168 ± 0.036
TACATGCA | 0.196 ± 0.084
ACAGCATG | 0.305 ± 0.01
GAAGAACA | 0.209 ± 0.057
CGCGGAAA | -0.0276 ± 0.059
ATGGTAAT | 0.24 ± 0.019
ACGAAAAA | 0.221 ± 0.056
TAAAACCA | 0.148 ± 0.056
AACATGTT | 0.137 ± 0.042

Sequence | PBM 8-mer E-score
CACCACTA | 0.129 ± 0.17
CGCATCAG | -0.138 ± 0.15
TATGTGCA | 0.16 ± 0.02
CGTGTCAA | 0.0498 ± 0.015
ATGTGGAG | 0.1647 ± 0.0014
GACCATGC | 0.27 ± 0.043
ACTATATA | 0.274 ± 0.0075
AGTCAGTA | 0.0494 ± 0.052
CTCAAGAA | 0.026 ± 0.0068
AATTATAG | 0.279 ± 0.07
GAGTGGTA | -0.108 ± 0.011
ATCGCTCC | -0.0658 ± 0.15
GATGTGCA | 0.052 ± 0.059
AATCATGC | 0.168 ± 0.0099
AGTAGTTC | -0.116 ± 0.027
ACCCTTAC | 0.0907 ± 0.047
CACACAAA | 0.103 ± 0.13
ACAACGTA | 0.024 ± 0.002
GTGGCTCA | -0.0168 ± 0.037
CTCGATAA | -0.0814 ± 0.087
AGGATGTG | -0.105 ± 0.014
GATGTATA | 0.117 ± 0.02

Sequence | PBM 8-mer E-score
GCGTGGAC | 0.122 ± 0.16
CAAGTAGC | -0.0222 ± 0.13
AACAATAC | 0.236 ± 0.036
CTATAACA | 0.129 ± 0.045
AGTTATAA | 0.132 ± 0.08
CGCTGTGA | -0.0883 ± 0.11
ATTAACTC | 0.16 ± 0.064
CATATAGA | 0.166 ± 0.049
AGACACAG | -0.0614 ± 0.0067
ATAATTCG | 0.147 ± 0.059
ATAATTAC | 0.232 ± 0.019
ATTACTAG | -0.00575 ± 0.14
CATGCGTA | 0.346 ± 0.038
AACGTAAA | 0.198 ± 0.065
ATCCATCG | -0.21 ± 0.014
CATGTGTC | 0.216 ± 0.053
ACATGCAT | 0.302 ± 0.039
GAATAGGC | 0.113 ± 0.015
ACGTGACT | 0.282 ± 0.0038
CTTGCTCC | -0.0612 ± 0.0067
